Our source for the growth values is PubChem BioAssay (NCI).

The panel holds about 83,000 compounds, 20% with a hit somewhere; the sample as a whole holds those more often.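 How to read the values: 0–100, growth inhibition (40 = 60% inhibited); 0, no net growth; -100 to 0, cell death (-40 = 40% of starting cells died; -100 = all dead).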 Active and inactive are the calls of the source. How the source made its calls: active means growth percent below 10; inactive means the rest.

This assay concerns EKVX NSCLC. As to the kind of experiment: NCI-60 one-dose screen, 48 h (100 = growth as untreated, 0 = no growth, -100 = all killed). The settings on record: 10 µM unless noted.
In the case of `Oc1cccc2ccc(-c3nnc(SCc4ccc(O)c5ncccc45)o3)nc12`, the growth was 17.5% (inactive).

As to `COC(=O)c1[nH]nc2c1C1(C(=O)N(C)c3ccccc31)C(C#N)=C(N)O2` (stereo unspecified), the growth was 99.3% (inactive).

In the case of `Cc1ccc2sc3c(c2c1)OC(N)=C(C#N)C3c1ccc(Cl)cc1` (stereo unspecified), the growth is 70.9% (inactive).

For the molecule `CC1=NC2=NN3C(=NN2C(c2ccccc2)=C1)N=NC(c1ccc(Br)cc1)=C3c1ccc(Br)cc1`, the growth is 96% (inactive).

Take `COc1ccc(/C=C/C(=O)c2cc(S(N)(=O)=O)c(OC)cc2OC)cc1`: the growth was 92.1% (inactive).

On to `N#Cc1cccc(CN2CCC3=C(C2)C(=O)N(Cc2ccc(Cl)cc2)C2=NCCCN23)c1`, for which the growth is 29% (inactive).

For the molecule `Cc1nn(-c2ccccc2)c2ncnc(N/N=C/c3ccccc3O)c12`, the growth was 23.7% (inactive).

On to `COc1ccc(CCN2C(=O)CSC2=S)cc1`, for which the growth was 96% (inactive).

For `CC(=O)N1C(=S)NC(=O)C1CC(C)C` (stereo unspecified), the growth is 102% (inactive).

Consider `Cc1ccc2sc3c(c2c1)OC(N)=C(C#N)C3c1cccc(F)c1` (stereo unspecified), for which the growth is 44.6% (inactive).

Regarding `COc1cc(-c2nc(SC(C)C)n(C(C)C)c(=O)c2C#N)ccc1OCc1ccccc1`, the growth was 81.3% (inactive).

`C/C(=N\O)[C@H]1C[C@]23CC[C@]4(C)[C@H](CC[C@@H]5[C@@]6(C)CC/C(=N/O)C(C)(C)[C@@H]6CC[C@]54C)[C@H]2[C@H](C)C1(C)OC3`: the growth is 70.9% (inactive).

For the molecule `NS(=O)(=O)c1ccc(-n2cc(-c3cccc(NC(=O)c4ccc(N5CCOCC5)c(C(F)(F)F)c4)c3)nn2)cc1`, the growth is 74.1% (inactive).

With `O=C1/C(=C/C=C/c2ccco2)SC(=S)N1c1ccccc1`, the growth was 81.2% (inactive).

As to `COc1cc(OC)c(S(N)(=O)=O)cc1C(C)=O`, the growth was 102% (inactive).

Regarding `CNC(=O)c1cc(Oc2ccc3nc(NC(=O)c4cc(N5CCOCC5)cc(C(F)(F)F)c4)sc3c2)ccn1`, the growth was 70.7% (inactive).

Turning to `CCCCCc1ccc(S(=O)(=O)Nc2cccc(-c3csc(NC(=O)CCCCCN4CCN(CCO)CC4)n3)c2)cc1`, the growth was 81% (inactive).

On to `CNC(=O)c1cc(Oc2ccc3nc(NC(=O)c4cccc(OC(F)(F)F)c4)sc3c2)ccn1`, for which the growth is 79.6% (inactive).

For `Cc1cc(C)c(N2C(=O)CC(Nc3ccc(Cl)cc3Cl)C2=O)c(C)c1` (stereo unspecified), the growth is 102% (inactive).

Consider `Cc1ccc(C(=O)NN2C(=O)/C(=C/C=C/c3ccco3)SC2=S)cc1`, for which the growth was 95.4% (inactive).

With `CC/C(=C/c1c(O)cccc1OC)c1ccc2c(OC)cccc2[o+]1`, the growth was 97.9% (inactive).

Consider `Cc1ccc2c(c1)C(=O)/C(=C/c1cccc(F)c1)S2`, for which the growth was 98.5% (inactive).

As for `COc1cc(/C=C2\C(=O)Nc3ccccc32)ccc1OCc1ccc(F)cc1`, the growth is 97.7% (inactive).

With `N/C(=N\C(N)=N\c1nc2ccccc2s1)c1ccc(C(F)(F)F)cc1`, the growth is 54.8% (inactive).

Turning to `CN(C)CCNC(=O)c1ccc(-c2nc3ccc4[nH]ncc4c3c3c2COCC3)cc1`, the growth was 33.1% (inactive).

As to `O=C(Nc1ccc(N=Cc2c(O)[nH]c3ccccc23)cc1)Nc1nccs1`, the growth is 34.6% (inactive).

As to `O=C(Nc1nonc1-c1ccccc1)c1ccc(C(F)(F)F)cc1`, the growth is 84.6% (inactive).

Consider `COc1cccc(C(=O)Nc2cccc(C#Cc3cccc4[nH]nc(N)c34)c2)c1`, for which the growth is 80.9% (inactive).

For the molecule `Cn1ccnc1C(=O)/C=C/c1ccc(NC(=O)c2ccc(F)cc2)cc1`, the growth was 42.1% (inactive).

`Nc1nc(-c2cccc([N+](=O)[O-])c2)c(N=Nc2ccccc2)s1`: the growth was 51.8% (inactive).

Regarding `Cc1ccc(N2C(=O)/C(=C/C=C/c3ccco3)SC2=S)cc1`, the growth was 95.4% (inactive).

Turning to `COc1cc(OC)c(S(N)(=O)=O)cc1C(=O)/C=C/c1ccc(C)cc1`, the growth is 45.6% (inactive).

Take `C#CC(=O)N(c1ccc(OC)cc1OC)C(C(=O)NCC(=O)OCC)c1cccs1` (stereo unspecified): the growth is 36.4% (inactive).

Consider `COc1ccc(/C=C(/C)c2ccc3ccc(OC)cc3[o+]2)c(O)c1`, for which the growth was 55.8% (inactive).

Turning to `Cc1ccc(-c2cc3nc(C(Cl)Cl)nc(C)n3n2)cc1`, the growth was 92.3% (inactive).

Consider `Cc1ccc(-c2nnc(SCc3ccc(O)c4ncccc34)n2-c2ccccc2)cc1`, for which the growth was 10.7% (inactive).
